# Screens from PubChem.
# Rows were chosen to be rich in hits. Some 2.9% of all compounds tested hit in one or more screens of this group.
# HIF-2a inh – HIF-2a inhibition | 786-0 RCC cells HIF-2a reporter, luciferase luminescence, overnight | inhibition, % at 18.8 µM | actives 0.72% (n = 360,000) | AID 624352;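 active = inhibition of the luminescence signal of 40% or more relative to plate controls, in a single-dose primary screen at 18.75 µM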
# KKLEB cytotox – CF airway cell cytotoxicity counter-screen; actives 0.36% (n = 360,000); AID 602141; activity change (cytotoxicity), % at 5 µM; KKLEB CF airway cells viability, ATPlite luminescence, overnight; active compounds read low; cells stimulated with P. aeruginosa culture filtrate;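 active = corrected activity change at or below -50% at 5 µM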
# Shn3 inh set2 – Schnurri-3 reporter inhibition in Clone20 osteoblasts. Clone20 osteoblast Shn3 3'UTR firefly luciferase, 24 h. AID 588674. inhibition, % at 12.5 µM. actives 0.52% (n = 360,000);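 active = mean inhibition of at least 75% with every replicate also reaching 75%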;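 note: 0% = median of neutral control wells and 100% = pilot-screen positive control compound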
# EBV LMP1 NFkB – Epstein-Barr LMP1 NF-kappaB reporter inhibition | LMP1-induced NF-kappaB luciferase reporter cells, luminescence | inhibition, % at 12.5 µM | actives 0.69% (n = 350,000); in the data active = inhibition above about 41%;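 note: 0% = neutral control wells and 100% = reference inhibitor control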
# CF NFkB inh – inhibitors of cystic fibrosis induced NF-kB | inhibition, % at 5 µM | actives 0.86% (n = 360,000) | AID 588850 | KKLEB NF-kB-GFP reporter, PAF-induced, GFP fluorescence overnight;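 active = at least 50% inhibition at 5 µM, scaled per plate between neutral and stimulator controls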;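 note: PAF is a Pseudomonas aeruginosa culture filtrate used as stimulus; plate controls were PAF-stimulated DMSO wells for no effect and unstimulated DMSO wells for full effect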
# Peg3 promoter – reduces Peg3 promoter-driven luciferase expression in HeLa; HeLa PEG-Prom luciferase reporter, luminescence, overnight; inhibition, % at 20 µM; actives 1.7% (n = 360,000);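 active = inhibition of at least 50% at 20 µM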
# Active calls of the source: *; ? = inconclusive; . = not tested or not shown.
SMILES,HIF-2a inh,KKLEB cytotox,Shn3 inh set2,EBV LMP1 NFkB,CF NFkB inh,Peg3 promoter
CNc1ncnc2c1ncn2[C@@H]1O[C@H](CO)[C@@H](O)[C@H]1O,-14,-9,-20,55*,-12,-7
COc1ccccc1CNc1nc(NCc2cccs2)nc2ccsc12,4,-11,42,.,-1,0
Oc1ccc(/C=N/Nc2nc(N3CCCC3)nc(N3CCCC3)n2)cc1O,6,15,93*,-1,-32,10
COc1cccc2c1C(=O)c1c(O)c3c(c(O)c1C2=O)C[C@](O)(C(C)=O)C[C@H]3O[C@@H]1C[C@@H](N)[C@@H](O)[C@@H](C)O1,9,16,94*,91*,65*,105*
CCCCN(C(=O)c1c(C)noc1C)c1c(N)n(CCC)c(=O)[nH]c1=O,9,-6,-4,4,23,10
CC(=O)c1ccc(-n2c(SCC(=O)c3c[nH]c4ccccc34)nc3ccccc3c2=O)cc1,-6,5,33,5,-2,40
NC(=O)N/N=C/c1ccc(N2CCOCC2)s1,0,9,2,48*,-18,52*
Cc1ccc2nc(SCC(=O)Nc3nonc3C)[nH]c2c1,-34,0,-22,18,9,-17
OC1(c2cccc(C(F)(F)F)c2)CCN(c2ncnc3c2[nH]c2ccc(F)cc23)CC1,1,-15,89*,44*,-9,105*
COc1cc(C(=O)Oc2cccc(Nc3ncnc4ccccc34)c2)cc(OC)c1OC,-47,6,69,34,-1,62*
COc1ccc(-c2nc(CS(=O)CC(=O)NCc3ccco3)c(C)o2)cc1 (centres undefined),-9,4,1,-5,-4,-17
CCCCCCCC(=O)C(C)C(=O)N(C)[C@H](Cc1ccc(OC)cc1)C(=O)N(C)[C@H](C(N)=O)C(C)C (some centres undefined),-10,8,-11,-6,-4,0
COCc1nc2ccccc2n1Cc1ccccc1,-74,-2,-29,-5,9,-16
Fc1cccc(CNc2ncnc3ccc(-c4ccc5c(c4)OCO5)cc23)c1,27,-2,-5,-1,17,25
CC(C)C(=O)NC(c1ccc(Cl)cc1Cl)c1ccc2cccnc2c1O (centres undefined),-116,3,87*,?,-60,28
COc1ccc(OCC(O)CN2CCC(CN3C(=O)c4cccc5cccc(c45)C3=O)CC2)cc1 (centres undefined),6,-4,7,-4,-17,12
COc1cc(/C=N/NC(=O)c2cccc(S(=O)(=O)N3CCOCC3)c2)cc(OC)c1O,16,7,-10,65*,-15,0
OC[C@@H]1CN(Cc2ccc(-c3ccccc3)cc2)C[C@H](n2cnc3c(NCc4ccc(F)cc4)ncnc32)O1,-34,-14,81*,.,19,33
CCC(CC)=N/N=C/c1c(O)n(CC)c2cc(C3=NNC(=O)CC3)ccc12,17,3,-2,6,-2,2
O=c1cc(-c2ccc(Cl)cc2)oc(=O)[nH]1,7,-6,-2,-2,-12,2
O=C(NCCS(=O)(=O)NCc1ccccc1)c1ccc2c(c1)OCO2,7,5,-3,0,21,5
CC[C@@]1(c2ccccc2OC)ON(c2ccccc2C(F)(F)F)C1=O,14,4,-5,9,59*,81*
C=CCNc1nc(-c2ccccn2)nnc1-c1ccccc1,7,-31,91*,-41,28,35
Cc1ccccc1[C@@]1(C)ON(c2ccccc2C(F)(F)F)C1=O,29,5,-18,0,49,79*
O=C(Cc1ccc(Cl)cc1)NCC(=O)N1CCCCC1,8,-3,-2,45*,11,9
SMILES,HIF-2a inh,KKLEB cytotox,Shn3 inh set2,EBV LMP1 NFkB,CF NFkB inh,Peg3 promoter
CCN1C/C(=C/c2cccc([N+](=O)[O-])c2)C(=O)/C(=C/c2cccc([N+](=O)[O-])c2)C1,97*,-40,99*,97*,102*,104*
CCN(CC)CC(O)Cn1c(C)c(-c2ccccc2)c2cc([N+](=O)[O-])ccc21 (centres undefined),-8,-14,-5,2,-2,75*
CCc1n[nH]c(=S)n1/N=C/c1ccc(N(C)c2ccccc2)cc1,-7,3,-17,76*,-36,-21
COc1ccc(C2=C(CN(C)C)C(c3ccccc3)c3ccccc3O2)cc1 (centres undefined),20,-1,-1,78*,3,6
COc1ccc(OC)c(S(=O)(=O)Nc2ccc3c(c2)C(=O)OC3)c1,26,0,.,1,-10,27
COc1cc(NC(=O)c2ccc(-c3cccc([N+](=O)[O-])c3)o2)ccc1NC(=O)C(C)C,-2,7,9,7,-72,78*
COc1ccc(C2NC(=S)N(c3ccccc3)C(C)=C2C(=O)Nc2ccccc2)cc1 (centres undefined),-27,-1,-11,-15,-1,-1
CCOC(=O)c1ccc2ncc(C(=O)OCC)c(NCCN3CCOCC3)c2c1,14,1,-2,-7,-10,10
CC(=O)c1ccc(S(=O)(=O)Nc2ccc(C(=O)NCCCn3ccnc3)cc2)cc1,2,0,5,1,-6,-2
COc1ccccc1C(=O)NC(C(=O)NCCc1nc2ccccc2[nH]1)=C(C)C,7,-12,-20,1,-1,14
O=C1C=C(O)c2cccc(O)c2C1=O,-2,-5,-18,12,-18,14
O=C(CSc1ccc2nnc(-c3ccncc3)n2n1)Nc1nccs1,15,16,-1,-23,-18,0
CCOC(=O)COn1c(=O)c(-c2ccccc2)[n+]([O-])c2ccccc21,15,16,-7,-6,-9,2
COc1ccc(NS(=O)(=O)c2cc(-c3cnc(C4CC4)o3)ccc2C)cc1,18,-9,22,2,13,45
Cc1cc2nc(-c3ccc(SCC(=O)Nc4nccs4)nc3)[nH]c2cc1C,-155,-59*,9,-11,58*,14
COc1ccc(C(=O)NCc2nnc(SCC(=O)Nc3cc(Cl)ccc3OC)o2)cc1,9,-4,17,7,-6,-3
CCc1ccccc1NC(=O)CN1CCN(C(=O)C2CCN(C(=O)/C=C/c3ccccc3)CC2)CC1,-6,-5,20,10,-2,-8
CN(CC(=O)NCc1ccc2c(c1)OCO2)S(=O)(=O)c1ccc(Br)s1,2,-2,94*,-7,3,-8
COc1ccc(NC(=O)C[C@H]2C(=O)N(C3CCCCC3)C[C@@H]2CSC)cc1,-7,2,-27,1,13,3
COc1ccc(C2c3c(ncn(CCCO)c3=N)Oc3ccc4ccccc4c32)cc1 (centres undefined),18,-11,4,-3,8,82*
